Data taken from PubChem BioAssay AID1159580 (chemical genetic matrix, 2015).
About 2,000 (36%) of roughly 5,500 compounds were called active. Inconclusive results (about 18%) are left out. The list shows a part of the results. A number with no mark means an inactive call. Rule as the data show it: active = normalized growth mostly below about 0.91 (no sharp cut-off); inconclusive = no clear call, values can overlap the other calls; inactive = mostly above about 0.92.

Assay: chemical genetic growth profiling, strain panel (AID 1159580);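 also: tested at 20 µM; growth read once vehicle control cultures reached saturation at 30 °C; 1 = growth at the plate median or of vehicle wells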
Conditions: growth OD

## CN(C)CCCO[C@H]1[C@@H](C(O)CO)OC2OC(C)(C)O[C@@H]21 (some centres not stated)
S. cerevisiae deletion strains, locus YJR075W, strain HOC1, stronger effect = lower value
  normalized growth: 0.981
S. cerevisiae deletion strains, locus YKL009W, strain mrt4, stronger effect = lower value
  normalized growth: 0.988
S. cerevisiae deletion strains, locus YKL068W, stronger effect = lower value
  normalized growth: 0.99
S. cerevisiae deletion strains, locus YKL085W, strain MDH1 (second series), stronger effect = lower value
  normalized growth: 1.01
S. cerevisiae deletion strains, locus YKL085W, strain MDH1, stronger effect = lower value
  normalized growth: 1.01
S. cerevisiae deletion strains, locus YKL160W, strain elf1, stronger effect = lower value
  normalized growth: 0.975
S. cerevisiae deletion strains, locus YKL190W, strain CNB1, stronger effect = lower value
  normalized growth: 0.97
S. cerevisiae deletion strains, locus YKR001C, strain vps1, stronger effect = lower value
  normalized growth: 0.867 (active)
S. cerevisiae deletion strains, locus YKR026C, strain gcn3, stronger effect = lower value
  normalized growth: 0.991
S. cerevisiae deletion strains, locus YKR091W, strain srl3, stronger effect = lower value
  normalized growth: 0.98
S. cerevisiae deletion strains, locus YLL001W, strain dnm1, stronger effect = lower value
  normalized growth: 0.94
S. cerevisiae deletion strains, locus YLL026W, stronger effect = lower value
  normalized growth: 0.985
S. cerevisiae deletion strains, locus YLL041C, strain sdh2, stronger effect = lower value
  normalized growth: 0.993
S. cerevisiae deletion strains, locus YLR027C, strain aat2, stronger effect = lower value
  normalized growth: 0.997
S. cerevisiae deletion strains, locus YLR039C, strain RIC1, stronger effect = lower value
  normalized growth: 0.993
S. cerevisiae deletion strains, locus YLR058C, strain SHM2, stronger effect = lower value
  normalized growth: 0.985
S. cerevisiae deletion strains, locus YLR102C, strain apc9, stronger effect = lower value
  normalized growth: 0.988
S. cerevisiae deletion strains, locus YLR113W, strain HOG1, stronger effect = lower value
  normalized growth: 0.985
S. cerevisiae deletion strains, locus YLR221C, strain rsa3, stronger effect = lower value
  normalized growth: 0.957
S. cerevisiae deletion strains, locus YLR258W, strain gsy2, stronger effect = lower value
  normalized growth: 0.998
S. cerevisiae deletion strains, locus YLR262C, strain YPT6 (second series), stronger effect = lower value
  normalized growth: 0.978
S. cerevisiae deletion strains, locus YLR262C, strain YPT6, stronger effect = lower value
  normalized growth: 1.04
S. cerevisiae deletion strains, locus YLR268W, strain sec22, stronger effect = lower value
  normalized growth: 0.945
S. cerevisiae deletion strains, locus YLR320W, strain mms22, stronger effect = lower value
  normalized growth: 0.963
S. cerevisiae deletion strains, locus YLR330W, strain CHS5, stronger effect = lower value
  normalized growth: 0.995
S. cerevisiae deletion strains, locus YLR342W, strain FKS1 (second series), stronger effect = lower value
  normalized growth: 0.896
S. cerevisiae deletion strains, locus YLR342W, strain FKS1, stronger effect = lower value
  normalized growth: 0.985
S. cerevisiae deletion strains, locus YLR357W, strain rsc2, stronger effect = lower value
  normalized growth: 0.955
S. cerevisiae deletion strains, locus YLR370C, strain arc18, stronger effect = lower value
  normalized growth: 0.977
S. cerevisiae deletion strains, locus YLR371W, strain rom2, stronger effect = lower value
  normalized growth: 0.993
S. cerevisiae deletion strains, locus YLR384C, strain iki3, stronger effect = lower value
  normalized growth: 0.972
S. cerevisiae deletion strains, locus YLR418C, strain cdc73, stronger effect = lower value
  normalized growth: 0.748 (active)
S. cerevisiae deletion strains, locus YML016C, strain PPZ1, stronger effect = lower value
  normalized growth: 0.979
S. cerevisiae deletion strains, locus YML032C, strain rad52, stronger effect = lower value
  normalized growth: 0.945
S. cerevisiae deletion strains, locus YML120C, strain ndi1, stronger effect = lower value
  normalized growth: 0.964
S. cerevisiae deletion strains, locus YML124C, strain tub3, stronger effect = lower value
  normalized growth: 0.98
S. cerevisiae deletion strains, locus YMR058W, strain fet3, stronger effect = lower value
  normalized growth: 0.975
S. cerevisiae deletion strains, locus YMR078C, strain ctf18, stronger effect = lower value
  normalized growth: 0.969
S. cerevisiae deletion strains, locus YMR125W, strain sto1, stronger effect = lower value
  normalized growth: 0.978
S. cerevisiae deletion strains, locus YMR129W, stronger effect = lower value
  normalized growth: 0.993
S. cerevisiae deletion strains, locus YMR205C, strain PFK2, stronger effect = lower value
  normalized growth: 0.961
S. cerevisiae deletion strains, locus YMR223W, strain ubp8, stronger effect = lower value
  normalized growth: 0.902 (active)
S. cerevisiae deletion strains, locus YMR231W, strain pep5, stronger effect = lower value
  normalized growth: 0.991
S. cerevisiae deletion strains, locus YMR263W, strain SAP30, stronger effect = lower value
  normalized growth: 0.942
S. cerevisiae deletion strains, locus YMR307W, strain GAS1, stronger effect = lower value
  normalized growth: 0.937
S. cerevisiae deletion strains, locus YNL067W, strain RPL9B, stronger effect = lower value
  normalized growth: 0.974
S. cerevisiae deletion strains, locus YNL071W, strain lat1, stronger effect = lower value
  normalized growth: 1.06
S. cerevisiae deletion strains, locus YNL128W, strain TEP1, stronger effect = lower value
  normalized growth: 1
S. cerevisiae deletion strains, locus YNL153C, strain GIM3, stronger effect = lower value
  normalized growth: 0.953
S. cerevisiae deletion strains, locus YNL183C, strain NPR1, stronger effect = lower value
  normalized growth: 0.945
S. cerevisiae deletion strains, locus YNL209W, strain ssb2, stronger effect = lower value
  normalized growth: 0.999
S. cerevisiae deletion strains, locus YNL233W, strain BNI4, stronger effect = lower value
  normalized growth: 0.917
S. cerevisiae deletion strains, locus YNL248C, strain rpa49, stronger effect = lower value
  normalized growth: 0.983
S. cerevisiae deletion strains, locus YNL250W, strain rad50, stronger effect = lower value
  normalized growth: 0.936
S. cerevisiae deletion strains, locus YNL271C, strain bni1, stronger effect = lower value
  normalized growth: 0.983
S. cerevisiae deletion strains, locus YNL298W, strain CLA4, stronger effect = lower value
  normalized growth: 0.974
S. cerevisiae deletion strains, locus YNL307C, strain MCK1, stronger effect = lower value
  normalized growth: 0.871 (active)
S. cerevisiae deletion strains, locus YNL322C, strain KRE1 (second series), stronger effect = lower value
  normalized growth: 0.968
S. cerevisiae deletion strains, locus YNL322C, strain KRE1, stronger effect = lower value
  normalized growth: 0.991
S. cerevisiae deletion strains, locus YNR049C, strain mso1, stronger effect = lower value
  normalized growth: 0.971
S. cerevisiae deletion strains, locus YNR052C, strain pop2, stronger effect = lower value
  normalized growth: 0.987
S. cerevisiae deletion strains, locus YOL006C, strain TOP1, stronger effect = lower value
  normalized growth: 0.876
S. cerevisiae deletion strains, locus YOL012C, strain htz1
  normalized growth: 0.444
S. cerevisiae deletion strains, locus YOL147C, strain pex11, stronger effect = lower value
  normalized growth: 0.991
S. cerevisiae deletion strains, locus YOR001W, strain rrp6, stronger effect = lower value
  normalized growth: 1.01
S. cerevisiae deletion strains, locus YOR061W, strain CKA2, stronger effect = lower value
  normalized growth: 0.995
S. cerevisiae deletion strains, locus YOR069W, strain VPS5, stronger effect = lower value
  normalized growth: 0.984
S. cerevisiae deletion strains, locus YOR070C, strain gyp1, stronger effect = lower value
  normalized growth: 0.99
S. cerevisiae deletion strains, locus YOR080W, strain dia2, stronger effect = lower value
  normalized growth: 0.968
S. cerevisiae deletion strains, locus YOR083W, strain WHI5, stronger effect = lower value
  normalized growth: 0.953
S. cerevisiae deletion strains, locus YOR106W, strain vam3, stronger effect = lower value
  normalized growth: 0.926
S. cerevisiae deletion strains, locus YOR136W, strain idh2, stronger effect = lower value
  normalized growth: 0.966
S. cerevisiae deletion strains, locus YOR144C, strain elg1, stronger effect = lower value
  normalized growth: 0.992
S. cerevisiae deletion strains, locus YOR184W, strain ser1, stronger effect = lower value
  normalized growth: 0.872 (active)
S. cerevisiae deletion strains, locus YOR231W, strain MKK1, stronger effect = lower value
  normalized growth: 0.97
S. cerevisiae deletion strains, locus YOR265W, strain rbl2, stronger effect = lower value
  normalized growth: 0.993
S. cerevisiae deletion strains, locus YOR270C, strain vph1, stronger effect = lower value
  normalized growth: 0.925
S. cerevisiae deletion strains, locus YOR290C, strain snf2, stronger effect = lower value
  normalized growth: 0.964
S. cerevisiae deletion strains, locus YOR316C, strain cot1, stronger effect = lower value
  normalized growth: 0.988
S. cerevisiae deletion strains, locus YPL051W, strain arl3, stronger effect = lower value
  normalized growth: 0.985
S. cerevisiae deletion strains, locus YPL055C, strain LGE1, stronger effect = lower value
  normalized growth: 0.954
S. cerevisiae deletion strains, locus YPL078C, strain atp4, stronger effect = lower value
  normalized growth: 0.973
S. cerevisiae deletion strains, locus YPL106C, strain sse1, stronger effect = lower value
  normalized growth: 0.96
S. cerevisiae deletion strains, locus YPL240C, strain hsp82, stronger effect = lower value
  normalized growth: 0.985
S. cerevisiae deletion strains, locus YPL241C, strain CIN2, stronger effect = lower value
  normalized growth: 0.987
S. cerevisiae deletion strains, locus YPL256C, strain CLN2, stronger effect = lower value
  normalized growth: 0.971
S. cerevisiae deletion strains, locus YPR119W, strain clb2, stronger effect = lower value
  normalized growth: 0.992
S. cerevisiae deletion strains, locus YPR141C, strain kar3, stronger effect = lower value
  normalized growth: 0.99
S. cerevisiae deletion strains, locus YPR163C, strain tif3, stronger effect = lower value
  normalized growth: 0.986
S. cerevisiae deletion strains, locus YPR167C, strain met16, stronger effect = lower value
  normalized growth: 0.992
S. cerevisiae deletion strains, strain wtn01, stronger effect = lower value
  normalized growth: 0.922
S. cerevisiae strains, strain wild type, stronger effect = lower value
  normalized growth: 0.909
